Most compounds without a hit are left out; they make up all but 4% or so of the library.
Beta apoptosis = beta cell apoptosis inhibition | hit rate 0.8% among 300,000 | protection from apoptosis, % (no concentration beside the values) | INS-1E cytokine-induced death, ATP luminescence, 48 h; percent of positive-control rescue, neutral wells zero;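 active = Every replicate reaches about 75%, or at least half do and their mean reaches it too, limit read from the data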;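 note: higher means more ATP so stronger rescue from cytokine killing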
PAX8 reporter = PAX8 transcriptional activity inhibition. RMG-I TPO-luciferase reporter, SteadyGlo, 24 h. inhibition, % at 12.6 µM. hit rate 1.2% among 360,000;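 active = mean replicate inhibition at least 60% with every replicate also reaching 60%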;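 note: luciferase light reporting Pax8 driven TPO promoter activity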
Gli-Sufu antag = blocks Gli-Sufu signaling in a luciferase reporter | inhibition, % at 5 µM | hit rate 0.74% among 340,000 | AID 588413 | Sufu-KO-LIGHT fibroblasts, Gli luciferase reporter luminescence;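 active = inhibition above about 55%, limit read from the data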
Mdm2 MdmX PPI = inhibitors of human Mdm2/MdmX interaction. SaOS-2 split-luciferase Mdm2/MdmX complementation, luminescence. hit rate 3% among 330,000. AID 485346. inhibition, % at 8 µM;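 active = inhibition of at least 50% at 8 µM in the primary screen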
Target sequence (O15151 whole entry, looked up): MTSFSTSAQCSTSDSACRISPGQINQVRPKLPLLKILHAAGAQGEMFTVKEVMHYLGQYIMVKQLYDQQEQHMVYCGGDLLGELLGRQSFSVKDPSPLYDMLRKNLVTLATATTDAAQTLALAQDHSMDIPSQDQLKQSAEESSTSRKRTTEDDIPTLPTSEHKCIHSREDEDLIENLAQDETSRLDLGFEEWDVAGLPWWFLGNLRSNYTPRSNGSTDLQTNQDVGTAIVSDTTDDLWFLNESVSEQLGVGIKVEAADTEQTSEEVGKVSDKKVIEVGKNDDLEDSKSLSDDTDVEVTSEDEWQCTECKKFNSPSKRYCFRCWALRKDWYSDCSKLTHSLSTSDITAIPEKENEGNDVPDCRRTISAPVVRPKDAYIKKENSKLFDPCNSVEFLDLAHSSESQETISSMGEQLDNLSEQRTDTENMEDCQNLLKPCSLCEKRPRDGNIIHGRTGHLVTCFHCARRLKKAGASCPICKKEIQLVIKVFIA
Target sequence (Q00987 whole entry, looked up): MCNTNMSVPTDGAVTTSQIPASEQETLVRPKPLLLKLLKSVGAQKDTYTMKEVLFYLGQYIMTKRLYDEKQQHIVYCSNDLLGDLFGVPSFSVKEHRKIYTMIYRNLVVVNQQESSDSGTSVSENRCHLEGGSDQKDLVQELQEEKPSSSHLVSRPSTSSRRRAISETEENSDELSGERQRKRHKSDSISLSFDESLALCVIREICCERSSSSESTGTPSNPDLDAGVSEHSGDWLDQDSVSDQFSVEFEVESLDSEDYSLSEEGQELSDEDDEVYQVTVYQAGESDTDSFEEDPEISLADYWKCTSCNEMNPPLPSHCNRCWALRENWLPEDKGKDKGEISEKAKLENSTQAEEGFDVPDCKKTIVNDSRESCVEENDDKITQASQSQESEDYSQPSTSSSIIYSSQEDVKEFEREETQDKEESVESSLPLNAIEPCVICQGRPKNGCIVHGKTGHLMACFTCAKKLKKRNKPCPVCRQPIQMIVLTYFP
Shn3 inh set2 = Schnurri-3 reporter inhibition in Clone20 osteoblasts; Clone20 osteoblast Shn3 3'UTR firefly luciferase, 24 h; AID 588674; hit rate 0.52% among 360,000; inhibition, % at 12.5 µM;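 active = mean inhibition of at least 75% with every replicate also reaching 75%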
CSC inhib = blocks cancer stem cells. inhibition, % at 7.5 µM. hit rate 1.1% among 300,000. AID 2717. cancer stem cell-like cells viability, luminescence; in the data active = inhibition above about 75%; tested in HMLE shEcad cells
Mdm2 MdmX conf = confirmation of human Mdm2/MdmX interaction inhibitors; shares compounds with Mdm2 MdmX PPI; Mdm2-MdmX binding, luminescent assay; inhibition, % at 8 µM; hit rate 55% among 10,000; AID 489028; in the data active = inhibition above about 40%
FLuc counter = counter-screen for Mdm2/MdmX inhibitors: full-length luciferase | shares compounds with Mdm2 MdmX PPI | SaOS-2 full-length luciferase counterscreen, luminescence | inhibition, % at 8 µM | hit rate 77% among 6,200 | AID 504607;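 active = mean inhibition at 8 µM reaching about 37%, which flags the compound as non-specific, limit read from the data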;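 note: p53-null SaOS-2 cells with luciferase driven by a doxycycline-inducible promoter; compound on cells about two nights before reading with doxycycline added after day one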
Hits are given with their value; – = inactive; ? = inconclusive; · = no result shown.

SMILES	Beta apoptosis	PAX8 reporter	Gli-Sufu antag	Mdm2 MdmX PPI	Shn3 inh set2	CSC inhib	Mdm2 MdmX conf	FLuc counter
CC(C)C(=O)Nc1ccc2c(c1)C(=O)N(C)[C@@H]1CC[C@@H](CC(=O)NCCc3ccccc3)O[C@@H]1CO2	·	–	·	·	·	·	·	·
O=C(CN1C(=O)c2ccccc2S1(=O)=O)N1CCc2ccccc2C1	–	·	–	55.0	–	–	–	76.8
CC(=O)Oc1ccc(-c2ccc(C(=O)Nc3cccc(S(=O)(=O)N4CCOCC4)c3)cc2)cc1	–	–	–	66.2	–	93.4	44.0	88.5
Cc1ccc2[nH]c(CN3CCC(CO)(CC4CCCCO4)CC3)c(C)c2c1 (stereo not given)	–	–	–	53	–	–	–	·
OCCNc1nc(Nc2ccc(Br)cc2)nc2ccccc12	–	–	–	69.8	·	–	54.9	66.8
Cc1cc(C)c2nc(NNC(=O)c3cc(-c4cccs4)nc4ccccc34)sc2c1	·	–	–	77	–	97	68	57
COc1cccc(N2CCN(C(=O)c3[nH]c(C)c(C(C)=O)c3C)CC2)c1	–	–	–	53.8	–	–	68.2	41.8
O=C1[C@@H]2Cc3c([nH]c4ccccc34)C(c3cccc(Br)c3)N2C(=O)CN1C1CCN(Cc2ccccc2)CC1 (stereo not given in full)	–	91	–	88	–	82	–	73
c1ccc(COc2ccccc2CNC23CC4CC(CC(C4)C2)C3)cc1	–	–	–	96	–	–	70	59
CC(C)c1ccc(NC(=O)C2CCN(c3ncnc4c3nc3n4CCCCC3)CC2)cc1	–	–	–	72	–	–	–	·
COc1ccc(CCn2c(=N)c(C(=O)NC3CCCC3)cc3c(=O)n4ccccc4nc32)cc1	–	–	–	52	–	–	–	·
O=C(C1CCCC1)N1CCCCN2[C@H](CO)[C@@H](c3ccc(-c4cccc(F)c4)cc3)[C@H]2C1	·	–	·	·	·	·	·	·
Cc1cc(N/N=C/c2ccc(O)cc2)c2cccc(C)c2n1	–	–	–	66	–	–	–	·
C[C@H]1CN([C@@H](C)CO)C(=O)c2cc(-c3ccc(C(=O)N(C)C)cc3)cnc2O[C@@H]1CN(C)C(=O)c1ccncc1	·	–	·	·	·	·	·	·
Cc1noc(C)c1NC(=O)N(C)C[C@@H]1Oc2ccc(NC(=O)Nc3cccc4ccccc34)cc2CC(=O)N([C@H](C)CO)C[C@H]1C	·	–	·	·	·	·	·	·
C[C@@H]1CN([C@@H](C)CO)C(=O)c2cc(NC(=O)C3CC3)ccc2O[C@@H]1CN(C)S(=O)(=O)c1ccc(F)cc1	·	–	·	·	·	·	·	·
COc1cc(NC(=O)c2n[nH]c(=O)c3ccccc23)cc(OC)c1	–	–	–	–	–	–	·	·
CCCC(=O)N1CC2(C1)CN(S(C)(=O)=O)[C@H](CO)c1c2c2ccc(OC)cc2n1C	·	–	·	·	·	·	·	·
c1ccc(-c2oc3ncnc(NCCCn4ccnc4)c3c2-c2ccccc2)cc1	·	·	–	–	–	–	·	·
COc1ccc(-c2cc(C(=O)Nc3ccccc3O)c3ccccc3n2)cc1OC	–	–	–	52	–	–	52	107
Nc1c(S(=O)(=O)c2ccccc2)c2nc3ccccc3nc2n1/N=C/c1cccc(O)c1	–	·	–	67.1	–	103.6	–	·
O=C(Nc1ccc(Cl)c(S(=O)(=O)N2CCOCC2)c1)c1n[nH]c(=O)c2ccccc12	–	–	–	59.6	–	·	–	·
O=C(CCN1C(=O)/C(=C/c2ccccc2Cl)SC1=S)N1CCCC1	–	83	–	62	–	–	–	·
Cc1ncc(CO)c(/C=N/Nc2ccc(C(F)(F)F)cn2)c1O	115.9	–	–	75.2	–	88.6	72.3	–
O=C(N/N=C/c1c(O)ccc2ccccc12)c1cccnc1	96	70	68	70	–	?	74	–
SMILES	Beta apoptosis	PAX8 reporter	Gli-Sufu antag	Mdm2 MdmX PPI	Shn3 inh set2	CSC inhib	Mdm2 MdmX conf	FLuc counter
COCC(=O)Nc1ccc2c(c1)[C@@H]1C[C@H](CC(=O)NCC(F)(F)F)O[C@H](CO)[C@@H]1O2	·	–	·	·	·	·	·	·
O=C(N[C@@H]1C=C[C@H](CC(=O)N2CCN(c3ccccc3)CC2)O[C@H]1CO)c1ccncc1	·	–	·	·	·	·	·	·
O=C(Nc1ccc(-c2csc(Nc3ccc(Cl)cc3)n2)cc1)c1cc([N+](=O)[O-])cc(C(F)(F)F)c1	–	–	–	71	–	149	–	·
CCC(=O)N1C[C@@H](C)[C@H](OC)CN(C)C(=O)c2cc(NC(=O)COC)ccc2OC[C@H]1C	·	–	·	·	·	·	·	·
CC(C)NC(=O)Nc1ccc2c(c1)C(=O)N([C@H](C)CO)C[C@H](C)[C@H](CN(C)Cc1ccc(C(=O)O)cc1)O2	·	–	·	·	·	·	·	·
Clc1nc2c(-c3ccccc3)nnn2c2ccccc12	–	–	–	100.4	·	–	54.9	51.4
CC1CSc2n(-c3cccc(C(F)(F)F)c3)cc(-c3ccccc3)[n+]21 (stereo not given)	–	–	–	–	–	–	·	·
CCCC#Cc1ccc([C@@H]2[C@@H](C#N)N(C(=O)C3CCCC3)[C@H]2CO)cc1	·	–	·	·	·	·	·	·
C=CC[C@H](CC(=O)N[C@H](CO)Cc1ccccc1)C(=O)N[C@H](COC(=O)[C@@H](CC=C)Cc1ccc(F)cc1)Cc1c[nH]c2ccccc12	·	·	–	·	–	·	·	·
O=C(N[C@H]1CC[C@H](CCNC(=O)c2ccccc2F)O[C@@H]1CO)c1cnccn1	·	–	·	·	·	·	·	·
S=C(NNc1ccc2ccccc2c1)NC1CCCCC1	–	·	–	64	–	·	55	–
CCCN(C)C[C@@H]1OCCCC[C@@H](C)Oc2ccc(NC(=O)C3CCCCC3)cc2C(=O)N([C@H](C)CO)C[C@@H]1C	·	–	·	·	·	·	·	·
COc1ccc(C(=O)Oc2c(CN3CCOCC3)cc(Cl)c3cccnc23)cc1OC	–	–	–	60.2	·	–	–	·
CCCNC(=O)[C@H]1[C@H](CO)[C@H]2Cn3c(cccc3=O)[C@@H]1N2C(=O)C1CCC1	·	–	·	·	·	·	·	·
Cc1noc(C)c1NC(=O)N(C)C[C@@H]1Oc2ccc(NC(=O)NC(C)C)cc2C(=O)N([C@@H](C)CO)C[C@@H]1C	·	–	·	·	·	·	·	·
COc1ccc(C(=O)Nc2ccc(C)cn2)c(OC)c1	·	·	–	68	–	–	67	85
COc1ccc(C(=O)NNC2=C(C(=O)C(F)(F)F)CCC2)cc1	–	–	–	68	–	–	–	97
O=C(C[C@H]1C=C[C@H](NC(=O)CN2CCOCC2)[C@@H](CO)O1)NCCc1ccccc1	·	–	·	·	·	·	·	·
C[C@@H]1CN([C@H](C)CO)C(=O)c2cccc(NS(=O)(=O)c3cn(C)cn3)c2O[C@H]1CN(C)S(=O)(=O)c1cccs1	·	–	·	·	·	·	·	·
FC(F)Oc1ccc(-n2cc(-c3ccc(Cl)cc3)[n+]3c2CCCCC3)cc1	–	–	–	–	–	–	·	·
CCNc1nc(NC(C)C)nc(Oc2ccc(OCCOc3ccc(C)cc3)nn2)n1	–	·	–	52	–	–	–	·
CC(C)NC(=O)Nc1ccc2c(c1)CC(=O)N([C@H](C)CO)C[C@H](C)[C@@H](CN(C)Cc1ccc(Oc3ccccc3)cc1)O2	·	–	·	·	·	·	·	·
